The whole screen tested about 360,000 compounds, of which about 660 (0.18%) were called active. Inconclusive results (about 2%) are left out. The call rests on the fitted dose curve; in most records, active means well fitted inhibition curve with a large enough effect; inconclusive means small, poorly fitted or top-dose-only effect; inactive means no such curve, though single readings can be large or run the other way. Only a selection was taken, and actives are over-represented in it overall.
The compounds below were run against Rap guanine nucleotide exchange factor 4 (Homo sapiens) (UniProt Q8WZA2) (assay: qHTS for Antagonist of cAMP-regulated guanine nucleotide exchange factor 2 (EPAC2): primary screen). Conditions: EPAC2 GEF exchange of Rap1B-BODIPY-GDP, fluorescence; series mostly up to 114 µM.
Further: nearly all actives have a fitted effect of over 45% in size.

Chain of Rap guanine nucleotide exchange factor 4 (Homo sapiens) (Q8WZA2 whole entry, looked up): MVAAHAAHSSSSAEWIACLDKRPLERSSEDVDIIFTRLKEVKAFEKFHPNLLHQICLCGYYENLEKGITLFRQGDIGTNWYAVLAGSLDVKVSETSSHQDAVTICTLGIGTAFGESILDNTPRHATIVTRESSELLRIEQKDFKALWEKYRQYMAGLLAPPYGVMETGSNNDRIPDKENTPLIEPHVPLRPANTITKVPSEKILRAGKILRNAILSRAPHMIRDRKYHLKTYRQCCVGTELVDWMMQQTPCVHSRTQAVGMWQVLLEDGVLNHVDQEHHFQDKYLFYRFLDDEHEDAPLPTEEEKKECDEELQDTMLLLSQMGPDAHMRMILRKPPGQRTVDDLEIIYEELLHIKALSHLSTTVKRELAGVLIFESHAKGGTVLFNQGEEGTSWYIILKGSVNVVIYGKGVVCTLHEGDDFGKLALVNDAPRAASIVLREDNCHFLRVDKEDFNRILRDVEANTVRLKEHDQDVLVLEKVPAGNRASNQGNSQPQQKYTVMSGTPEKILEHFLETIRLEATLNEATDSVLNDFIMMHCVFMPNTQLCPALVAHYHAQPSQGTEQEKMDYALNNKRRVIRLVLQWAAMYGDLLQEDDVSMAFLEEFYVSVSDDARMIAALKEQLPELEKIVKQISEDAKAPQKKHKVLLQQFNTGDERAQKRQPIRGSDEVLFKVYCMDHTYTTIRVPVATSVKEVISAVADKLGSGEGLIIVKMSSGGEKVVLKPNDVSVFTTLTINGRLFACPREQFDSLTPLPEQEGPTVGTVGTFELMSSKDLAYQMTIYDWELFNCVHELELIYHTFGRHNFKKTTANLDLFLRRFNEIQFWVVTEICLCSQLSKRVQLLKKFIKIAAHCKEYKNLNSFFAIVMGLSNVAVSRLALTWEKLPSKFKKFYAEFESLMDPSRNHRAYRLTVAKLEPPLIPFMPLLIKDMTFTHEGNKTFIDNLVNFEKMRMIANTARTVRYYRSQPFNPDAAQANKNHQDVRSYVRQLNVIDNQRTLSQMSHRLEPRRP

Potency, inactive:
COc1ccc(C(=O)c2c(C)oc3cc([N+](=O)[O-])c(O)c([N+](=O)[O-])c23)cc1, CCCCOCCCNC(=O)C[C@@H]1C[C@@]2(C(=O)OCC)CCCC=C2N(CCC2=CCCCC2)C1=O, O=C(COc1nc2ccccc2nc1N1CCOCC1)NCC(F)(F)F, CC(=O)OCC(C)n1c(=O)c2ccccc2n1C(C)=O (stereo not given), O=C1NC2(CCCCC2)N=C1c1ccccc1, CO[C@@H]1CN(C)C(=O)c2cc(NC(=O)C3CC3)ccc2OC[C@H](C)N(C(=O)CN2CCOCC2)C[C@@H]1C, CC(C)Nc1ccc(-n2nc3ccccc3[n+]2[O-])cc1, C/C(=N\N(C)C)c1ccc(OCCOc2ccc([N+](=O)[O-])cc2)cc1, CC1(C(=O)NCc2ccccc2)CSCC(=O)N1CCCn1ccnc1 (stereo not given), CCOCCCNc1c(CC)c(C)c(C#N)c2nc3ccccc3n12, CCNC(=S)N1CCC(c2nc3cc(C)c(C)cc3[nH]2)CC1, O=c1nc(N/N=C/c2ccco2)cn[nH]1, COC(=O)[C@@]12C[C@@H](CC(=O)N3CCC(c4ccccc4)CC3)C(=O)N(Cc3ccccc3)C1=CCC(C)(C)C2, CN[C@H]1C[C@H]2c3cc(Oc4ccccc4C)ccc3CCN2C(=O)[C@H]1[C@H](C)O, C=CCNC(=S)NNC(=O)c1ccc(Br)o1, Cc1cccc(N2CCN(C(=O)c3cnn4c(C(F)F)cc(-c5ccccc5)nc34)CC2)c1C, Cc1c(C(=O)NCC2CC2)sc(=O)n1Cc1cccc(F)c1, Cc1ccc2cccc([N+](=O)[O-])c2n1, CCCCn1nc(C(=O)OCC(=O)Nc2sccc2C(N)=O)c2ccccc2c1=O, O=C(NCc1ccccc1)C1CNCC(C(=O)NCc2ccccc2)C1 (stereo not given), CN(Cc1ccccc1)C(=O)COc1ccccc1, COc1ccccc1C(CNC(=O)c1ccc(C)c(S(=O)(=O)N2CCCCC2)c1)N(C)C (stereo not given), COc1ccc(C(C)NC(=O)C23CC4CC(CC(C4)C2)C3)cc1 (stereo not given), Cc1cccc(C)c1NC(=O)C(c1cccc2ccccc12)n1c(=O)c(-c2ccco2)nc2ccccc21 (stereo not given), Cc1csc(NC(=O)CSc2nc(=O)n(CCCN(C)C)c3c2CCC3)n1, C[N+](C)(C)CCNC(=O)c1cc[n+](Cc2ccccc2)c(/C=N/O)c1, COc1cc(OC)cc(C(=O)Nc2nnc(SCC(=O)NCC3CCCO3)s2)c1 (stereo not given), S=C(Nc1ccc2c(c1)OCO2)N1CCCC1, CCN(C(=O)COC(=O)c1c(NC(C)=O)sc(C)c1C)C1CCS(=O)(=O)C1 (stereo not given), Cc1c2cnn(-c3ccccc3)c(=O)c2c(C)n1CCCC(=O)N1CCN(C)CC1, COC(=O)C1=C[C@@H](C(=O)OC)[C@@H]2C3=C(C(=O)[C@]2(C)NC(=O)c2ccccc2)[C@H](C)n2c(=O)n(C)c(=O)n2[C@@H]3C1, CCCCCn1c(SCCC(C)C)nc2c1c(=O)[nH]c(=O)n2C, O=C1COc2ccc(C(=O)COC(=O)CCOc3ccccc3)cc2N1, CCOCCCNC(=O)C(NC(=O)Cc1c[nH]c2ccccc12)c1ccc(OC)cc1 (stereo not given), OCCC#Cc1ccc(N2C(c3ccsc3)=Cc3ccc(F)cc3C2c2c[nH]c3ccccc23)cc1 (stereo not given)
